# F508del corr = correctors of CFTR F508del function in bronchial epithelial cells; actives 0.36% (n = 350,000); CFBE cells, YFP halide quenching; stimulated with forskolin plus potentiator P3; % fluorescence drop versus neutral controls; activity (quench increase), % at 7.58 µM;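 active = mean added fluorescence quench of at least 8% versus neutral control, with both replicates also reaching 8%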;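 also: cells transiently co-express mutant CFTR-F508del with the halide-sensitive YFP; corrector assay measuring rescue of mutant channel to the surface after 24 h compound exposure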
# Vif imaging = blocks HIV Vif function; HEK293T cells, Vif self-association by quenched fluorescence, imaging, 24 h; inhibition, % at 7.49 µM; actives 0.35% (n = 340,000); in the data active = inhibition above about 50%, passing the limit was not always enough
# FGF22 binding = FGF22 (human) thermal shift binding. Q9HCT0. AID 651658. recombinant FGF22 thermal shift, SYPRO orange fluorescence; percent of sucrose octasulfate shift, DMSO zero. actives 1.5% (n = 340,000). activity (Tm shift, normalised), % at 9.99 µM;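 active = mean Tm shift, scaled 0 neutral to 100 positive control, at about 1.3% or above, every replicate too, limit read from the data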
# Target sequence (Q9HCT0 whole entry, looked up): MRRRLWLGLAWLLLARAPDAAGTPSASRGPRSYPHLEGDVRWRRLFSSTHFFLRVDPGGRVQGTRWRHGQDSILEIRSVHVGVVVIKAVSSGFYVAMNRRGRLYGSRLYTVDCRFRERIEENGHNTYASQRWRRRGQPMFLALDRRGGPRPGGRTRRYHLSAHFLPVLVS
# * marks the source's active call; other numbers are inactive results; . = no result shown; ! = a repeat was not active. A selection: hits, their analogues and other compounds. The true share with any hit is near 1.7%.
SMILES,F508del corr,Vif imaging,FGF22 binding
Clc1cccc(-c2ccc(/C=N/n3cnnc3)o2)c1,.,-3,.
Cc1noc(C)c1NC(=O)N(C)C[C@@H]1Oc2ccc(NC(=O)CCCCCC(=O)Nc3ccccc3N)cc2CC(=O)N([C@H](C)CO)C[C@@H]1C,0,.,0
CS(=O)(=O)N1CCN(c2ccc(NC(=S)NC(=O)c3cccs3)cc2)CC1,0,-17,44*
COc1cc2c(cc1OC)CN(CC(=O)Nc1ccccc1SC)CC2,2,-6,43*
C[C@@H]1CCCCO[C@H](CN(C)Cc2ccc(Cl)c(Cl)c2)[C@@H](C)CN([C@H](C)CO)C(=O)c2cc(N(C)C)ccc2O1,2,2,43*!
C[C@H]1CN([C@@H](C)CO)C(=O)c2cc(-c3ccc(F)cc3)cnc2O[C@H]1CN(C)C(=O)Nc1ccccc1F,-2,.,0
COc1ccccc1NC(=O)N[C@@H]1CC[C@@H](CCNS(=O)(=O)c2ccccc2)O[C@H]1CO,-3,.,0
CC(C)NC(=O)N[C@@H]1C=C[C@H](CC(=O)NCc2ccc(Oc3ccccc3)cc2)O[C@@H]1CO,-4,.,.
O=[N+]([O-])c1ccc(C=NNC(=S)Nc2ccc(F)cc2)cc1,0,-3,44*
CCC(CC)=NNc1ccc([N+](=O)[O-])cc1[N+](=O)[O-],-1,-2,43*
Cc1[nH]c2ccccc2c1/C=N/NC(=O)c1cccc([N+](=O)[O-])c1,0,13,.
Cc1ccc(NC(=O)C2CCCN2C(=O)NC2CCCCC2)cc1F (stereo not drawn),-1,1,43*
Cc1ccc(-c2cnc3c(c2)C(=O)N([C@H](C)CO)C[C@H](C)[C@H](CN(C)CC2CCCC2)O3)cc1,-1,.,0
C[C@@H]1CCCCO[C@H](CN(C)Cc2ccc3c(c2)OCO3)[C@@H](C)CN([C@@H](C)CO)C(=O)c2cc(NC(=O)C3CCCCC3)ccc2O1,1,.,13*
CCc1nnc(NC(=O)CCS(=O)(=O)Cc2ccccc2)s1,3,16,0
CC(C)NC(=O)N(C)C[C@H]1OCCCC[C@@H](C)Oc2ccc(NS(=O)(=O)c3ccc(F)cc3)cc2C(=O)N([C@@H](C)CO)C[C@@H]1C,0,.,0
CCOc1ccc(C(C)=O)cc1COC(=O)c1cc([N+](=O)[O-])ccc1N1CCOCC1,5,71*,-1
NC(=S)NN=Cc1nccc2c(C(F)(F)C(F)(F)C(F)(F)F)cccc12,1,-13,0
Nc1c(C(=O)O)cnc2c(-c3ccc(Cl)cc3)cnn12,-1,-3,0
COc1ccccc1NC(=O)Cn1cc(C(=O)C(=O)N2CCOCC2)c2ccccc21,-1,0,0
CC1(C)Cc2c(sc(NC(=O)COc3cccc4ccccc34)c2C#N)C(C)(C)N1,-7,0,0
COCCNC(=O)C1CCCN(C(=O)c2ccc(OC)c(F)c2)CC1 (stereo not drawn),2,-12,0
COCCOC(=O)N1C(=O)[C@@]2(c3cc(C#CCNC(N)=O)ccc31)[C@H](c1ccccc1OCCO)N1[C@H](c3ccccc3)[C@H](c3ccccc3)OC(=O)[C@H]1[C@@H]2C(N)=O,-1,.,1
CCOC(=O)C1(Cc2cccc(Cl)c2)CCCN(C(=O)c2ccco2)C1 (stereo not drawn),-3,24,0
N#CCC(=O)N/N=C/c1ccc(OCc2ccccc2)cc1,1,-6,43*
SMILES,F508del corr,Vif imaging,FGF22 binding
CC(=O)N1CC[C@@H]2[C@H]1c1cc(-c3ccc(C#N)cc3)ccc1N(C)[C@H]2CO,1,.,0
Cc1cc(=O)[nH]c(SC(C(=O)O)c2ccccc2)n1 (stereo not drawn),.,13,.
Cc1ccc(C)c2sc(NC(=O)CN3C(=O)CCC3=O)nc12,-3,5,43*
CC(=O)c1cccc(NC(=O)CCS(=O)(=O)c2cc3c(cc2C)NC(=O)CO3)c1,0,0,0
N/C(=N\NC(=O)c1cccc(F)c1)c1cc2ccccc2oc1=O,5,-7,0
CCC(=O)Nc1ccc(-c2nnc(SCc3ccc(C(=O)Nc4nccs4)cc3)n2CC)cc1,.,67*,.
COc1ccc(-c2cn(CC[C@H]3CC[C@H](NC(=O)CCN4CCCCC4)[C@@H](CO)O3)nn2)cc1,0,.,0
COc1ccc2c3c([nH]c2c1)[C@@H](CO)N(C)CC31CCN(C(=O)CN(C)C)CC1,-1,.,0
C[C@@H]1CN([C@H](C)CO)C(=O)c2cc(C3=CCCCC3)cnc2O[C@@H]1CN(C)C(=O)Cc1cccnc1,1,.,0
O=C(Nc1cc(F)ccc1F)N1CC(=O)N2[C@H](C1)[C@H](c1ccc(C#CC3CCCCC3)cc1)[C@@H]2CO,0,.,-1
COc1ccc(OC)c(NC(=O)CN(C)S(=O)(=O)c2ccc3nc(C)sc3c2)c1,.,-9,.
CC(=O)N[C@@H]1CC[C@H](CCNC(=O)C2CCCC2)O[C@H]1CO,0,.,0
